Experimental findings from article PMC7862700, “An all-to-all approach to the identification of sequence-specific readers for epigenetic DNA modifications on cytosine” are described below.

Common to all, as to test: DAPPL (digital affinity profiling via proximity ligation, sequencing); 10 mM Tris-HCl pH 7.5, 50 mM NaCl, 1 mM DTT, 4% glycerol, room temperature, 30 min; GST-TFs on glutathione beads, 16-mer random dsDNA library, 0.1% formaldehyde crosslink after washing; high values mean tight binding
Settings in all cases: protein: recombinant; tags: N-terminal GST; dsDNA, one strand shown

In one experiment the target is T1, ERF (Homo sapiens, UniProt P50548 1-548).
T1 sequence: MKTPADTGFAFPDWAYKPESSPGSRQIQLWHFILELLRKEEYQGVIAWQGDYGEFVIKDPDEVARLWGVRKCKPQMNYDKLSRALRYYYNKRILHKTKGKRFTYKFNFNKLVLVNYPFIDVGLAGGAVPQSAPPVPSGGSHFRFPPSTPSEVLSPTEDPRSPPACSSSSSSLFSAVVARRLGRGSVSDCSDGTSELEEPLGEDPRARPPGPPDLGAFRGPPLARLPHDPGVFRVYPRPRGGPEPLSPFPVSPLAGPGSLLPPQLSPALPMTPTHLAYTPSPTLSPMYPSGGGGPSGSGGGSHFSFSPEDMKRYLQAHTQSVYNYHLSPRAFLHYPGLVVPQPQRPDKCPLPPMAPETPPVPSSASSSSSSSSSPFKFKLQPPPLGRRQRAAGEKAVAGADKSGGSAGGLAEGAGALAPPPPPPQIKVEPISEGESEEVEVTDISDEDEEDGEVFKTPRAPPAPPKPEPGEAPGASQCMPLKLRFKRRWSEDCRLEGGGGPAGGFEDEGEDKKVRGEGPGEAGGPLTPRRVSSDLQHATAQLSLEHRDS
Put shortly:
(§1)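 Beads coated with glutathione captured GST-fused human transcription factors that had been expressed in yeast, and the factors were then given DNA barcodes and pooled with a tag-only sample. The pools were incubated with 200 nmole of a random double-stranded 16-mer DNA library in Tris/NaCl/DTT/glycerol buffer for 30 min at room temperature, washed, crosslinked with 0.1% formaldehyde and proximity-ligated with BsaI/T4 ligase at 37 °C for 1 h. PCR amplification and Illumina NextSeq500 sequencing came last. Binding signal is each hexamer's read frequency for a factor divided by its frequency for the tag-only sample.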

A further experiment deals with T2, ETV3L (Homo sapiens, UniProt Q6ZN32 1-361).
T2 sequence: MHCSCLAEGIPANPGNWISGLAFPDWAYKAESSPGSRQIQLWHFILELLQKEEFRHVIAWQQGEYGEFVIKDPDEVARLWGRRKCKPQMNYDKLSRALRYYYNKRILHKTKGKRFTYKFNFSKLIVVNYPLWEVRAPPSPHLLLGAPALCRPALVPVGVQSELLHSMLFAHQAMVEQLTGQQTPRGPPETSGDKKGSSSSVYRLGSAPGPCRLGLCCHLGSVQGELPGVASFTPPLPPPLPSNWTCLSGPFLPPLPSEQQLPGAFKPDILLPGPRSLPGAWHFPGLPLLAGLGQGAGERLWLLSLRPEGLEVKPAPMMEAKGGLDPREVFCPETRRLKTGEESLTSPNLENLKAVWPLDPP
In outline:
as §1

Another experiment deals with T3, ETS2 (Homo sapiens, UniProt P15036 1-469).
T3 sequence: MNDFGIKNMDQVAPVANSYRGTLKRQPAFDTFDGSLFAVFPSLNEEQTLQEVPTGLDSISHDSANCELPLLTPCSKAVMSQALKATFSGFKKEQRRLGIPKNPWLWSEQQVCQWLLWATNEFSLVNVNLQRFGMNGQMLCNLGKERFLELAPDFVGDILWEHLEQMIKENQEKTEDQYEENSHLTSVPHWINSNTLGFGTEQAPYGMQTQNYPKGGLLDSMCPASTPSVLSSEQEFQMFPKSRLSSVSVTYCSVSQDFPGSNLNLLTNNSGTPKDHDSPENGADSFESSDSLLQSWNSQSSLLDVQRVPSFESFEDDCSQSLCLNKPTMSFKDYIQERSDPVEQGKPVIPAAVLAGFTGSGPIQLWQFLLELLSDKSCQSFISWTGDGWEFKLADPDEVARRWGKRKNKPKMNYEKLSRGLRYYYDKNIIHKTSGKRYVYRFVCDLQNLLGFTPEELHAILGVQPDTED
Put shortly: as §1

For another experiment, the target named is T4, SPDEF (Homo sapiens, UniProt O95238 1-335).
T4 sequence: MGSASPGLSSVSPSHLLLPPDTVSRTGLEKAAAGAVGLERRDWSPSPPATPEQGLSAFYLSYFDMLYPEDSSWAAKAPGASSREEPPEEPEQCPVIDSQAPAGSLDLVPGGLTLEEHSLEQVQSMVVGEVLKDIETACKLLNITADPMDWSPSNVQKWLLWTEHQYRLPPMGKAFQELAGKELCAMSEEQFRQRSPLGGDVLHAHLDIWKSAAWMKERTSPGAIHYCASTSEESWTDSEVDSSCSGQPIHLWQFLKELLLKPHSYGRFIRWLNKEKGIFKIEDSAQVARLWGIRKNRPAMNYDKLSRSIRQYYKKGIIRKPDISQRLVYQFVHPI
Put shortly: as §1

The target of the next experiment is T5, ETV7 (Homo sapiens, UniProt Q9Y603 1-341).
T5 sequence: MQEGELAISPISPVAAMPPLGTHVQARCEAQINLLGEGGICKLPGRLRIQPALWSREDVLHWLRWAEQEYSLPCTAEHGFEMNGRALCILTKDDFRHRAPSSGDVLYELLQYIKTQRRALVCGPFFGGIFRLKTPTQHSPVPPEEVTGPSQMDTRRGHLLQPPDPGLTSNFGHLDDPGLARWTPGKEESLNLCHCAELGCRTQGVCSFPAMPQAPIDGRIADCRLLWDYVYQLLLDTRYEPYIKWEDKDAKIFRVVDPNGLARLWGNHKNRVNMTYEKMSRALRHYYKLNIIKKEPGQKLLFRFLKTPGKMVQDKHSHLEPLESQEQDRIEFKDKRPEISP
In outline:
as §1

The target of the next experiment is T6, ELF5 (Homo sapiens, UniProt Q9UKW6-2 1-255).
T6 sequence: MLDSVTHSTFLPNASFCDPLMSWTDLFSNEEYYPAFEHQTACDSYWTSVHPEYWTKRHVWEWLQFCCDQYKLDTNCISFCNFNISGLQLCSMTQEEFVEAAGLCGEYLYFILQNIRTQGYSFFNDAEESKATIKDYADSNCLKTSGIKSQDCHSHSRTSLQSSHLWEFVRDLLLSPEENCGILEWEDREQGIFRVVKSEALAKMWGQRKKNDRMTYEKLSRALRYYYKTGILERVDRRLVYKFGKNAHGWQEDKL
In outline: as §1

The target of the next experiment is T7, ETV3 (Homo sapiens, UniProt P41162-2 1-143).
T7 sequence: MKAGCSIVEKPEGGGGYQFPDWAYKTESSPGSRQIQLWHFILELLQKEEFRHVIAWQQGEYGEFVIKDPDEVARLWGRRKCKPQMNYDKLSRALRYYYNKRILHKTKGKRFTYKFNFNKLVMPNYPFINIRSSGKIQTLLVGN
Put shortly: as §1

Another experiment addresses ETV6 (Homo sapiens, UniProt P41212 1-452). In outline:
as §1

Sequence of ETV6 (P41212 whole entry): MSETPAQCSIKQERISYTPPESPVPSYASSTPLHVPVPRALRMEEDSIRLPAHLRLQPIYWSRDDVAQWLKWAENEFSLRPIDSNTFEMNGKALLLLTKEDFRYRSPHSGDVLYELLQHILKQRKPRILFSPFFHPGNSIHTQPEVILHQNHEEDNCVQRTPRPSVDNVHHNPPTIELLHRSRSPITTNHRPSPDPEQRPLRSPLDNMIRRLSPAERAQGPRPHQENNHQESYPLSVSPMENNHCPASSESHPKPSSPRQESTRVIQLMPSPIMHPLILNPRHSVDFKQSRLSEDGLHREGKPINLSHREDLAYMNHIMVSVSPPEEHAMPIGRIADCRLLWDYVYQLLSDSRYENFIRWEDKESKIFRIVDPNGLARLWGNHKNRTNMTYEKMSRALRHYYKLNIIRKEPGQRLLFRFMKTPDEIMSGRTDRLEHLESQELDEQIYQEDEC

Consider ACGCCC, for which the binding signal with ERF was 1.24 fold enrichment (6-mer frequency, TF over GST control); in the experiment with ETV3L it was 1.17 fold enrichment (6-mer frequency, TF over GST control); with ETS2, 1.12 fold enrichment (6-mer frequency, TF over GST control); in the experiment with SPDEF, 1.07 fold enrichment (6-mer frequency, TF over GST control); in the experiment with ETV7, 1.03 fold enrichment (6-mer frequency, TF over GST control); with ELF5, 1.05 fold enrichment (6-mer frequency, TF over GST control). For the same sequence, the binding signal with ETV3 is 1.15 fold enrichment (6-mer frequency, TF over GST control); in the experiment with ETV6, 1.13 fold enrichment (6-mer frequency, TF over GST control).

With GTCTCT, the binding signal with ERF is 1.16 fold enrichment (6-mer frequency, TF over GST control); with ETV3L, 1.35 fold enrichment (6-mer frequency, TF over GST control); with ETS2 it was 1.32 fold enrichment (6-mer frequency, TF over GST control); with SPDEF, 1.15 fold enrichment (6-mer frequency, TF over GST control); in the experiment with ETV7, 1.02 fold enrichment (6-mer frequency, TF over GST control); with ELF5, 1.11 fold enrichment (6-mer frequency, TF over GST control). For the same sequence, the binding signal is 1.27 fold enrichment (6-mer frequency, TF over GST control) in the experiment with ETV3 and 1.19 fold enrichment (6-mer frequency, TF over GST control) with ETV6.

For the sequence GGAACT, the binding signal in the experiment with ERF was 1.48 fold enrichment (6-mer frequency, TF over GST control); with ETV3L, 1.71 fold enrichment (6-mer frequency, TF over GST control); with ETS2 it was 1.88 fold enrichment (6-mer frequency, TF over GST control); with SPDEF, 1.94 fold enrichment (6-mer frequency, TF over GST control); in the experiment with ETV7, 1.56 fold enrichment (6-mer frequency, TF over GST control); with ELF5 it was 2.25 fold enrichment (6-mer frequency, TF over GST control). The binding signal was 1.93 fold enrichment (6-mer frequency, TF over GST control) with ETV3 and 1.84 fold enrichment (6-mer frequency, TF over GST control) in the experiment with ETV6.

Regarding ATACGC, the binding signal with ERF was 1.18 fold enrichment (6-mer frequency, TF over GST control); in the experiment with ETV3L, 1.14 fold enrichment (6-mer frequency, TF over GST control); in the experiment with ETS2, 1.11 fold enrichment (6-mer frequency, TF over GST control); with SPDEF, 1.2 fold enrichment (6-mer frequency, TF over GST control); in the experiment with ETV7 it was 1.06 fold enrichment (6-mer frequency, TF over GST control); with ELF5, 1.11 fold enrichment (6-mer frequency, TF over GST control). The binding signal with ETV3 was 1.07 fold enrichment (6-mer frequency, TF over GST control); with ETV6, 1.2 fold enrichment (6-mer frequency, TF over GST control).

In the case of TACTGC, the binding signal in the experiment with ERF was 1.14 fold enrichment (6-mer frequency, TF over GST control); with ETV3L, 1.17 fold enrichment (6-mer frequency, TF over GST control); with ETS2, 1.2 fold enrichment (6-mer frequency, TF over GST control); in the experiment with SPDEF, 1.26 fold enrichment (6-mer frequency, TF over GST control); in the experiment with ETV7, 1.2 fold enrichment (6-mer frequency, TF over GST control); with ELF5, 1.17 fold enrichment (6-mer frequency, TF over GST control). Further, the binding signal is 1.31 fold enrichment (6-mer frequency, TF over GST control) with ETV3 and 1.26 fold enrichment (6-mer frequency, TF over GST control) in the experiment with ETV6.

Regarding ACTTAC, the binding signal with ERF was 1.08 fold enrichment (6-mer frequency, TF over GST control); with ETV3L, 1.09 fold enrichment (6-mer frequency, TF over GST control); with ETS2, 1.14 fold enrichment (6-mer frequency, TF over GST control); with SPDEF, 1.13 fold enrichment (6-mer frequency, TF over GST control); with ETV7, 1.14 fold enrichment (6-mer frequency, TF over GST control); with ELF5, 1.21 fold enrichment (6-mer frequency, TF over GST control). Besides, the binding signal was 1.09 fold enrichment (6-mer frequency, TF over GST control) with ETV3 and 1.13 fold enrichment (6-mer frequency, TF over GST control) with ETV6.

Consider CGATAC, for which the binding signal with ERF is 1.2 fold enrichment (6-mer frequency, TF over GST control); in the experiment with ETV3L, 1.18 fold enrichment (6-mer frequency, TF over GST control); in the experiment with ETS2 it was 1.19 fold enrichment (6-mer frequency, TF over GST control); with SPDEF, 1.29 fold enrichment (6-mer frequency, TF over GST control); with ETV7, 1.02 fold enrichment (6-mer frequency, TF over GST control); with ELF5 it was 1.1 fold enrichment (6-mer frequency, TF over GST control). Moreover, the binding signal with ETV3 is 1.15 fold enrichment (6-mer frequency, TF over GST control); with ETV6 it was 1.09 fold enrichment (6-mer frequency, TF over GST control).
